# Inconclusive results are not listed. Unmarked numbers belong to inactive results. Active and inactive are the calls of the source. The call rests on the fitted dose curve; in most records, active means well fitted inhibition curve with a large enough effect; inconclusive means small, poorly fitted or top-dose-only effect; inactive means no such curve, though single readings can be large or run the other way.
# Test system: Zika virus NS2B-NS3 protease (unlinked complex)
# Assay: Primary screen GU Rhodamine qHTS for Zika virus inhibitors: Unlinked NS2B-NS3 protease assay (AID 1347159); further: nearly all actives have a fitted effect of over 60% in size
# Conditions: Recombinant ZIKV NS2B-NS3 protease, Rhodamine110 substrate fluorescence; series mostly up to 107 µM; activity change, negative = inhibition: at the top concentration
# Procedure, shortened: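 In dose–response format, inhibition of unlinked protease (25 nM) was measured with 1.5 microM bis-peptide Rhodamine110 substrate. Aprotinin served as the intraplate control.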
# On the % scale 0 is the no-effect control and ±100 the full control effect; potency means the concentration at half of the fitted maximal effect.
Structure (SMILES),Potency,"activity change, negative = inhibition"
C/C=C/C=C/C=C/C(=O)OC1C=C(C=O)C(O)(C(=O)O)C2(C)CCCC(C)(C)C12 (stereo not given),8.91 µM (active),
CC(C)(C)NCCCNC(=O)c1cccc(Br)c1,,6.07%
CC1(O)CCCC2(C)C1CCC13CC(CO)C(CCC12)C3 (stereo not given),,0.822%
CC(/C=C/C1=CC2=CC(=O)C(C)(O)C(O)C2=CO1)=C\C(C)CCO (stereo not given),,1.94%
Cn1cncc1C(N)(c1ccc(Cl)cc1)c1ccc2c(c1)c(-c1cccc(Cl)c1)cc(=O)n2C (stereo not given),,-3.66%
C/C(=C\CCC(C)CCO)C(=O)OC1(C)CCC2C(C(=O)O)=COC(OC3OC(CO)C(O)C(O)C3O)C21 (stereo not given),,4.74% [at 57.1 µM]
Cc1ccc(F)cc1C(=O)Nc1ccc(C(=O)N2Cc3cccn3Cc3ccccc32)c(Cl)c1,,0%
OCCc1ccc(O[C@@H]2O[C@H](CO)[C@@H](O)[C@H](O)[C@H]2O)cc1,,0.955%
CC(C)N(CCCCOCC(=O)NS(C)(=O)=O)c1cnc(-c2ccccc2)c(-c2ccccc2)n1,7.94 µM (active),
CC1=C(C(=O)O)/C(=C\CO[C@@H]2O[C@H](CO)[C@@H](O)[C@H](O)[C@H]2O)C(OC(=O)/C=C/c2ccc(O)cc2)C1 (stereo not given in full),,-10.6% [at 57.1 µM]
C[C@@H]1C[C@@H]([C@@H](O)C(C)(C)O)O[C@H]2C[C@@]3(C)C(=C12)C[C@H](O)[C@H]1[C@@]2(C)CCC(=O)C(C)(C)C2CC[C@@]13C (stereo not given in full),,9.47% [at 57.1 µM]
Cc1cc(C(=O)N2CCCCc3ccccc32)ccc1CNC(=O)N1CCC[C@H]1C(=O)N(C)C,,10%
COc1cccc(Nc2ncnn3ccc(CN4CC[C@@H](N)[C@H](O)C4)c23)c1,,90.2%
CC(C)=CCC(O)/C(C)=C/CO[C@@H]1O[C@H](CO)[C@@H](O)[C@H](O)[C@H]1O (stereo not given in full),,49.5%
COc1ccc(CNC(=O)c2sc3nc(C)cc(C)c3c2N)cc1,,11.3%
C[C@@H]1O[C@@H](O[C@H]2[C@H](O)[C@@H](O[C@@H]3O[C@H](CO)[C@@H](O)[C@H](O[C@@H]4O[C@H](CO)[C@@H](O)[C@H](O)[C@H]4O)[C@H]3O)[C@H](O[C@H]3CC[C@@]4(C)C(=CC[C@@H]5C4CC[C@@]4(C)C5C[C@@H]5OC6(CC[C@@](C)(CO[C@@H]7O[C@H](CO)[C@@H](O)[C@H](O)[C@H]7O)O6)[C@@H](C)[C@@H]54)C3)O[C@@H]2CO)[C@H](O)[C@H](O)[C@H]1OC1OC(CO)C(O)C(O)C1O (stereo not given in full),,-17.5% [at 19.1 µM]
CCOC(=O)Nc1cc(-c2ccc(C)c(NS(C)(=O)=O)c2)nn2c(C)nnc12,,4.61%
C[C@H](Nc1ncnc2nc[nH]c12)c1cc2ccc(F)cc2nc1-c1ccccn1,,-13.2%

# Test system: Zika virus NS2B-NS3 protease (linked construct)
# Assay: Primary screen NINDS Rhodamine qHTS for Zika virus inhibitors (AID 1347160); further: nearly all actives have a fitted effect of over 55% in size
# Conditions: purified NS2B-NS3 protease, Rhodamine110 substrate fluorescence; series mostly up to 57.1 µM; activity change, negative = inhibition: at the top concentration
# Procedure, shortened: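 Each compound, titrated, sat 15 min with 25 nM linked protease before 1.5 microM Rhodamine110 substrate went in. Fluorescence gain over the next 15 min, in pH 8.0 Tris with Tween 20, gave Hill-fitted curves.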
Structure (SMILES),"activity change, negative = inhibition",Potency,outcome
C=C1C[C@]23C[C@H]1CC[C@H]2[C@@]12CC[C@H](O)[C@@](C)(C(=O)O1)[C@H]2[C@@H]3C(=O)O,0.923% [at 33.1 µM],,
C/C=C1\[C@H](O[C@@H]2O[C@H](CO)[C@@H](O)[C@H](O)[C@H]2O)OC=C2C(=O)OCCc3ccc(O)c(c3)Oc3ccc(cc3)CCOC(=O)C[C@H]21,-8.75% [at 15.1 µM],,
COc1c2cc(c(O)c1OC)-c1cc(ccc1O)CCC(O)CCCC2 (stereo not given),-14.2% [at 33.1 µM],,
C=CC(C)(O)C(O)CC1C(C)(O)C(O)C(O)C2C(C)(C)CCCC21C (stereo not given),26.6% [at 33.1 µM],,
Cn1nnc(-c2ccc(-c3ccc(N4C[C@H](COP(=O)(O)O)OC4=O)cc3F)cn2)n1,-1.27%,,
CC1CC(O)C2(OC1=O)OC1C(O)C3C4CCC5CC(OC6OC(CO)C(O)C(O)C6OC6OC(C)C(O)C(O)C6O)CCC5(C)C4CCC3(C)C1C2C (stereo not given),12.4% [at 15.1 µM],,
Cc1cc(OCc2nc(-c3ccccc3Cl)cs2)ccc1OCC(=O)O,,14.1 µM (active),
COc1ccc(-c2cnc(-c3cccc4c3-c3ccccc3C4=O)o2)cc1,9.87% [at 33.1 µM],,
CC(C)c1cc(C(=O)N2CC[C@@H](NC(=O)C3CC3)C2)n[nH]1,-4.09%,,
CC1(C)CC[C@]2(C(=O)O)[C@H](O)C[C@]3(C)C(=CCC4[C@@]5(C)CC[C@H](O[C@@H]6O[C@H](CO[C@@H]7OC[C@H](O)[C@H](O)[C@H]7O[C@@H]7OC[C@@H](O)[C@H](O)[C@H]7O)[C@@H](O)[C@H](O)[C@H]6O[C@@H]6O[C@H](CO)[C@@H](O)[C@H](O)[C@H]6O)C(C)(C)C5CC[C@]43C)[C@@H]2C1 (stereo not given in full),,,inactive [at 15.1 µM]
COc1c2c(c(CO)c3c1C(=O)OC3)OC1(C)CCC3(O)C(C)(C)OC(=O)CCC3(C)C1C2 (stereo not given),-1.44% [at 33.1 µM],,
CC[C@H]1OC(=O)[C@](C)(F)C(=O)[C@H](C)[C@@H](O[C@@H]2O[C@H](C)C[C@H](N(C)C)[C@H]2O)[C@](C)(OC)C[C@@H](C)C(=O)[C@@H](C)[C@H]2N(CCCCn3cc(-c4cccc(N)c4)nn3)C(=O)O[C@]12C,53.6%,,
Cc1cc(O)c(-c2ccc([C@@H](C)CN(C)C)cc2)c2c1[nH]c(=O)c1sccc12,17.9%,,
C[C@@H]1CN(Cc2ncccn2)C[C@H]1c1nc2c(cnn2C2CCOCC2)c(=O)[nH]1,,,inactive
COC(=O)[C@H](O)[C@H]1C(C)(C)[C@H](OC(=O)C(C)C)[C@@]2(O)C(=O)[C@]1(C)C1CC[C@]3(C)C(CC(=O)O[C@H]3c3ccoc3)[C@]13O[C@@H]32 (stereo not given in full),28.1% [at 15.1 µM],,
O=C(O)[C@@H]1C[C@H]2C[C@@H](CCc3nn[nH]n3)CC[C@H]2CN1,27.5%,,

Structure (SMILES),"activity change, negative = inhibition",Potency,outcome
C/C(=C\CCC1(C)C2CCC(C2)C1(C)O)C(=O)O (stereo not given),-15.9%,,
CN[C@H](CC(C)C)C(=O)N[C@H]1C(=O)N[C@@H](CC(N)=O)C(=O)N[C@H]2C(=O)N[C@H]3C(=O)N[C@H](C(=O)N[C@H](C(=O)O)c4cc(O)cc(O)c4-c4cc3ccc4O)[C@H](O[C@H]3C[C@](C)(N)[C@@H](O)[C@H](C)O3)c3ccc(c(Cl)c3)Oc3cc2cc(c3O[C@@H]2O[C@H](CO)[C@@H](O)[C@H](O)[C@H]2O[C@H]2C[C@](C)(NCc3ccc(-c4ccc(Cl)cc4)cc3)[C@@H](O)[C@H](C)O2)Oc2ccc(cc2Cl)[C@H]1O,190% [at 15.1 µM],,
CC1(O)CCCC2(C)C1CCC13CC(CO)C(CCC12)C3 (stereo not given),16%,,
CC(/C=C/C1=CC2=CC(=O)C(C)(O)C(O)C2=CO1)=C\C(C)CCO (stereo not given),,,inactive [at 33.1 µM]
Cn1cncc1C(N)(c1ccc(Cl)cc1)c1ccc2c(c1)c(-c1cccc(Cl)c1)cc(=O)n2C (stereo not given),,,inactive
C/C(=C\CCC(C)CCO)C(=O)OC1(C)CCC2C(C(=O)O)=COC(OC3OC(CO)C(O)C(O)C3O)C21 (stereo not given),-1.86% [at 33.1 µM],,
Cc1ccc(F)cc1C(=O)Nc1ccc(C(=O)N2Cc3cccn3Cc3ccccc32)c(Cl)c1,-4.1%,,
OCCc1ccc(O[C@@H]2O[C@H](CO)[C@@H](O)[C@H](O)[C@H]2O)cc1,2.89%,,
CC(C)N(CCCCOCC(=O)NS(C)(=O)=O)c1cnc(-c2ccccc2)c(-c2ccccc2)n1,,28.2 µM (active),
CC1=C(C(=O)O)/C(=C\CO[C@@H]2O[C@H](CO)[C@@H](O)[C@H](O)[C@H]2O)C(OC(=O)/C=C/c2ccc(O)cc2)C1 (stereo not given in full),18.9% [at 33.1 µM],,
C[C@@H]1C[C@@H]([C@@H](O)C(C)(C)O)O[C@H]2C[C@@]3(C)C(=C12)C[C@H](O)[C@H]1[C@@]2(C)CCC(=O)C(C)(C)C2CC[C@@]13C (stereo not given in full),,,inactive [at 33.1 µM]
COc1cccc(Nc2ncnn3ccc(CN4CC[C@@H](N)[C@H](O)C4)c23)c1,34.5%,,
CC(C)=CCC(O)/C(C)=C/CO[C@@H]1O[C@H](CO)[C@@H](O)[C@H](O)[C@H]1O (stereo not given in full),-0.897% [at 33.1 µM],,
COc1ccc(CNC(=O)c2sc3nc(C)cc(C)c3c2N)cc1,,,inactive
CCOC(=O)Nc1cc(-c2ccc(C)c(NS(C)(=O)=O)c2)nn2c(C)nnc12,,,inactive
C[C@H](Nc1ncnc2nc[nH]c12)c1cc2ccc(F)cc2nc1-c1ccccn1,14.2%,,

# Reference: PubChem BioAssay (NCATS)
